High-throughput results as filed in PubChem BioAssay.
Dicer processing: human Dicer pre-microRNA cleavage inhibition; Q9UPY3; cat-ELCCA pre-miR-21 Dicer processing, chemiluminescence; active compounds read high; z-score at 25 µM; 47,000 compounds, 6% hits; AID 1347074; in the data active = z-score above about 3, passing the limit was not always enough;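 also: higher signal means more uncleaved substrate so more Dicer inhibition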
Each line names hits and unclear results; the compound was inactive in the other large screens. The sample as a whole holds a higher share of hits than the screen did.

Cc1ccc(/C(C#N)=C2C=C(Cl)/C(=N/O)C=C\2Cl)cc1	Dicer processing 3.8
CC(=O)NNc1ncnc2c1sc1ncccc12	none
CCC(=O)N1c2ccccc2NC2=C(C(=O)CC(c3ccco3)C2)C1c1ccco1 (stereo not drawn)	none
CC(C)=C1C(=O)NN(c2ccccc2)C1=O	none
COc1ccc(C2C(=O)c3ccccc3C2=O)c(OC)c1	none
Cc1ccc2nc(NCc3ccco3)c(C=NCc3ccco3)c(=O)n2c1	none
O=C1NC(=S)S/C1=C/c1ccc(Sc2ccc(Cl)cc2)c([N+](=O)[O-])c1	Dicer processing 5.2
COc1ccc(S(=O)(=O)Nc2ccc3oc4c(c3c2)CCCC4)cc1	none
O=C1CC(N2CCN(c3ccccc3O)CC2)C(=O)N1c1ccccc1F (stereo not drawn)	none
COc1cccc(CNc2cnc3ccccc3c2)c1O	Dicer processing 4.5
CCN(CC)c1ccc(C2Nc3c(C)cccc3-c3cc(C)nn32)c(O)c1 (stereo not drawn)	none
N#CCC(=O)NNC(=S)Nc1ccc(F)cc1	Dicer processing 3.3
Nc1ccc(Cl)cc1C(=O)NCc1cccs1	Dicer processing 21
CCNS(=O)(=O)c1cccc2c(N)cccc12	none
Cc1ccccc1-c1nc2cc(NCc3cccs3)ccc2o1	Dicer processing 8.2
CCCCSC1=C(C#N)C(=O)NC(CCC)S1 (stereo not drawn)	Dicer processing 5.4
Cc1nc(-c2ccccc2)c(-c2ccccc2)s1	none
Clc1ccc2c(c1)CCc1cccnc1C2=C1CCNCC1	none
CCOc1ccccc1CNCCSc1nnnn1C	none
CCOC(=O)CSc1nc(C)c2ccccc2n1	none
C=CCOc1ccc(C2/C(=C(\O)c3ccc(C)cc3)C(=O)C(=O)N2c2nnc(C)s2)cc1 (stereo not drawn)	none
Nc1ccc2nc(/C=C/c3ccccc3)[nH]c2c1	Dicer processing 3.2
O=C(Nc1ccc(OC(F)(F)F)cc1)Nc1nc(-c2ccc(F)c(F)c2)cs1	none
O=C(c1ccccc1)C(C(=O)c1ccccc1)C(=O)c1ccccc1	none
CN(C)NC(=S)NC1CC2CCC1C2 (stereo not drawn)	none
Cc1nc(C(F)(F)F)c(C(=O)NNc2cccc(C(F)(F)F)n2)s1	none
COC(=O)c1sc(N2C(=O)c3oc4ccc(F)cc4c(=O)c3C2c2ccc(F)cc2)nc1C (stereo not drawn)	none
C=CCN1C(=O)C2(/C(=C(/O)c3ccccc3)C(=O)C(=O)N2CCOC)c2ccccc21 (stereo not drawn)	none
COc1ccc(C2/C(=C(\O)c3ccc(Cl)cc3)C(=O)C(=O)N2c2nnc(C)s2)cc1OC (stereo not drawn)	Dicer processing 4.1
COc1cccc(C2Oc3ccccc3C3CC(c4cc(OC)ccc4O)=NN32)c1 (stereo not drawn)	none
Cn1nnnc1SCCNCc1cccc(OCc2ccccc2F)c1	none
Cc1ncc([N+](=O)[O-])n1Cc1ccc(Cl)cc1	none
O=C(c1ccncc1)N1CCN(Cc2ccc3c(c2)OCO3)CC1	none
Clc1ccccc1/C=N/N=C/c1ccccc1Cl	none
CCc1ccccc1N=C(N)N=C(N)N	Dicer processing 5.5
O=C1Nc2ccccc2C1=Nc1ccc(Cc2ccc(N=C3C(=O)Nc4ccccc43)cc2)cc1	Dicer processing 3.9
COc1ccc(C(=O)CSc2nc(-c3ccccc3)ccc2C#N)cc1	none
CCOC(=O)c1sc(S(C)=NC(=O)c2ccccc2)c2c1CCC=C2 (stereo not drawn)	none
CCOc1ccc(-c2cnc(NCc3cc(Cl)ccc3O)n2C)cc1	none
FC(F)(F)c1cccc(NC(=S)Nc2ccccn2)c1	none
CC(=O)CSc1nnc(-c2ccccc2)c(-c2ccccc2)n1	none
O=C(Nc1ccc(OC(F)(F)F)cc1)c1c(-c2ccccc2)nnc2ccccc12	Dicer processing 29
OCC1O[C@H](O)C(Cl)C(O)C1O (stereo partly drawn)	none
CC1(C)C=Cc2cc(/C(N)=N/OC(=O)c3ccccc3)ccc2O1	none
CCOC(=O)Nc1c(C)n(C)n(-c2ccccc2)c1=O	none
CCOC(=O)N/N=C(C)/C(C)=N/NC(=O)OCC	none
COc1ccc(NS(=O)(=O)c2ccc(Br)cc2)cc1	none
Cc1onc(-c2ccccc2)c1C(=O)NC1CCCCC1NC(=O)c1c(-c2ccccc2)noc1C (stereo not drawn)	none
CC(C)COC(=O)COc1ccc2c(=O)c(-c3ccccc3)coc2c1	none
O=c1[nH]c2ccccc2n1Cc1ccc(Cl)cc1	none
COc1cc(C2Nc3ccc(C(=O)c4ccccc4)cc3NC3=C2C(=O)CCC3)ccc1OC(C)=O (stereo not drawn)	none
COc1ccc(C2CC(=O)C3=C(C2)Nc2ccccc2N(C(=O)C2CC2)C3c2cccnc2)cc1OC (stereo not drawn)	none
CCOC(=O)c1c(NC(=O)c2ccco2)sc2c1CCC(C)C2 (stereo not drawn)	Dicer processing 3.3
FC(F)(F)c1c(-c2nc(-c3ccc(Cl)cc3)no2)cnn1-c1ccccc1	none
Cn1cnc([N+](=O)[O-])c1NCCN1CCNC1=O	none
COC(=O)c1ccccc1S1=NS(=O)(=O)c2ccccc21 (stereo not drawn)	none
O=C(O)c1cccnc1SC1CC(=O)N(c2ccc(OC(F)(F)F)cc2)C1=O (stereo not drawn)	none
C=CCNc1nc(-c2cc3cc(Cl)ccc3o2)cs1	none
CC(C)c1nnc(N2C(=O)c3oc4ccccc4c(=O)c3C2c2cccc(Cl)c2)s1 (stereo not drawn)	none
CN(C)CCn1cnc2c1c(=O)n(C)c(=O)n2C	none
COc1ccc(C2NC(=O)c3c(sc4c3CCCC4)N2)c(OC)c1 (stereo not drawn)	none
CC(=O)CSc1ccc(OCC(F)(F)F)c(C#N)c1OCC(F)(F)F	none
Cc1cc(=O)n(-c2ccc(Cl)c(Cl)c2)[nH]1	none
CC(C)(C)c1cc2nc(-c3ccccc3)cc(=O)n2[nH]1	none
O=C1NC(c2ccccc2OCc2ccccc2)Nc2sc3c(c21)CCCC3 (stereo not drawn)	none
Cc1nc2ccccc2n1C1CC(=O)N(c2ccc(F)cc2)C1=O (stereo not drawn)	none
O=C(c1ccncc1)N1CCN(C(=O)c2cccs2)CC1	none
CN(C)c1ccc(C2Nc3ccc(C(=O)c4ccccc4)cc3NC3=C2C(=O)CCC3)cc1 (stereo not drawn)	Dicer processing 5.01
COc1ccc(S(=O)(=O)N(c2cccc(C)n2)S(=O)(=O)c2ccc(OC)cc2)cc1	none
CC(C)NC(=O)Nc1n[nH]c(Nc2ccc(Cl)cc2)n1	Dicer processing 12
Cc1ccc(-c2oncc2-c2nnnn2-c2ccc(C)cc2)cc1	none
Cc1cc(C)c(S(=O)(=O)N2CCN(Cc3ccc4c(c3)OCO4)CC2)c(C)c1	none
O=C(CSc1nc(-c2cccs2)cc(C(F)(F)F)n1)NCc1ccco1	none
c1ccc(C2CC(c3ccco3)n3ncnc3N2)cc1 (stereo not drawn)	none
CC(C)(C)c1ccccc1NC(=O)Nc1nc(-c2ccc(F)c(F)c2)cs1	Dicer processing 3.7
O=C(O)c1ccccc1C(=O)c1cc(Cl)cc(Cl)c1	none
CC(C)c1ccc(N=Nc2c(O)[nH]c(=S)[nH]c2=O)cc1	none
CNc1nsc(C(=O)c2ccc(F)cc2)c1N	none
COc1ccc(C2CC(=O)C3=C(C2)Nc2ccccc2NC3c2ccc(F)c(Br)c2)cc1 (stereo not drawn)	Dicer processing 5.2
C#CCOC(=O)Nc1cnc(N2CCOCC2)c(C(F)(F)F)c1	none
O=S(=O)(NCc1ccccn1)c1cccc2ccccc12	none
